Screening results from PubChem BioAssay.
JMJD2A Tudor – inhibitors of human JMJD2A Tudor domain; AID 504339; AlphaScreen JMJD2A-Tudor / H3K4me3 peptide binding; hit rate 4.4% among 390,000; O75164; Potency, µM (top dose mostly 114 µM), without a hit: top-dose activity change, negative = inhibition, most hits filed as inhibitors; also: % is scaled to controls: 0 for no effect and ±100 for the full control effect; nearly all actives have a fitted effect of over 50% in size
BAZ2B inh – BAZ2B (human) inhibition | AlphaScreen BAZ2B-H3K14Ac peptide displacement | Potency, µM (titrated, usually from 114 µM), inactives show at the highest dose activity change, negative = inhibition, hits mostly inhibitors | hit rate 4.4% among 360,000 | AID 504333; also: % is scaled to controls: 0 for no effect and ±100 for the full control effect; nearly all actives have a fitted effect of over 60% in size
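AlphaScreen luminescence quantifies BAZ2B engagement of H3K14Ac peptide; the protein and biotinylated peptide are both at 50 nM final, buffer PBS pH 7.4 with 0.01% Tween-20, all steps at room temperature.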
HP1b chromo inh – inhibitors of HP1-beta chromodomain binding to methylated histone tails. AlphaScreen HP1-beta / biotin-H3K9me3 peptide binding. hit rate 0.56% among 390,000. P83916. Potency, µM (doses to about 114 µM), for the others: at the highest dose activity change, negative = inhibition, most hits filed as inhibitors. AID 540317; also: nearly all actives have a fitted effect of over 70% in size
Target sequence (P83916 whole entry, looked up): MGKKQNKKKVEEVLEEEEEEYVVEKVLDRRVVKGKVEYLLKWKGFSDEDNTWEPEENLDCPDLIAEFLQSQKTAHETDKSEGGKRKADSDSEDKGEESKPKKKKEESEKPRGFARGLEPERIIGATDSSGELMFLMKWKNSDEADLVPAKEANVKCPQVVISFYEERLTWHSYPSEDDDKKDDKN
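AlphaScreen: HP1-beta (50 nM) preformed 30 min with biotin-H3(1-18)K9me3 peptide (50 nM) in PBS pH 7.4, 0.01% Tween-20. Compound added for 30 min at RT, then streptavidin donor/nickel chelate acceptor beads (10 ug/mL) for 30 min.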
G9a inh – G9a (human) methyltransferase inhibition. Q96KQ7. G9a H3K9 monomethylation, AlphaScreen, 2 h. Potency, µM (series often up to 102 µM), inactives show at the highest dose activity, negative = inhibition, actives largely listed as inhibitors. hit rate 8.8% among 350,000; also: % is scaled to controls: 0 for no effect and ±100 for the full control effect; nearly all actives have a fitted effect of over 75% in size
Target sequence (Q96KQ7 913-1193 limits assumed): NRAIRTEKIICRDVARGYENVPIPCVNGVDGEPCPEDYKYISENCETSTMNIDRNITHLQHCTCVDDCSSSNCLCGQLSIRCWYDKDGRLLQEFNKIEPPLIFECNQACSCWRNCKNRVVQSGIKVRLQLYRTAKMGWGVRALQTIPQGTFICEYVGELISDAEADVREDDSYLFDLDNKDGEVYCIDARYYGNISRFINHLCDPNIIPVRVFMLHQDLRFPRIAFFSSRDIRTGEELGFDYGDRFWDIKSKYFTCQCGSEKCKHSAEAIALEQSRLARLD
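G9a (20 nM) preincubated 15 min RT with compounds, then 500 nM biotinylated H3K9 peptide and 20 uM SAM added; 2 h RT reaction. Monomethyl-H3K9 product detected by AlphaScreen with anti-H3K9me1 antibody, streptavidin donor and anti-rabbit IgG acceptor beads.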
L3MBTL1 block – blocks human L3MBTL1 | AlphaScreen L3MBTL1–H3K9me1 peptide binding | AID 485360 | Potency, µM (series often up to 57.1 µM), for the others: at the top dose activity, negative = inhibition, hits mostly inhibitors | Q9Y468 | hit rate 0.66% among 230,000; also: % is scaled to controls: 0 for no effect and ±100 for the full control effect; nearly all actives have a fitted effect of over 60% in size
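Read-out is AlphaScreen signal from streptavidin donor and nickel chelate acceptor beads (10 ug/mL final each) bridging L3MBTL1 (50 nM) and biotinylated K9-monomethylated H3(1-15) peptide (75 nM), after 30 min compound exposure at room temperature.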
Active calls of the source: *; ? = inconclusive; / = no result given; ! = not active in a repeat; [ ] = remark or other dose. Compounds with a hit are over-represented: about 11% of the library has one in this group of screens. Calls follow the shape of the dose curve; as a rule, active = well fitted inhibition curve with a large enough effect; inconclusive = small, poorly fitted or top-dose-only effect; inactive = no such curve, though single readings can be large or run the other way. Potency is read from the fitted curve at half-maximal effect.

SMILES	JMJD2A Tudor	BAZ2B inh	HP1b chromo inh	G9a inh	L3MBTL1 block
N#CC1=C(N)Oc2cc(Nc3ccccc3)ccc2C1c1ccncc1 (configuration not stated)	79µM*	?	-24%	/	-3%
S=c1[nH]c(-c2ccccc2)cn1/N=C/c1ccc(Br)cc1	6%	-12%	33%	13µM*	/
Cc1cc(-c2ccc(S(=O)(=O)Nc3ccc(Br)c(C)c3)s2)on1	4%	5%	28%	-2%[59 µM]	/
N#Cc1ccc(Oc2ccc(NC(=O)C3CC=CCC3C(=O)O)cc2)cc1 (configuration not stated)	-13%	2%	34%	12%	2%
O=C1NCC2=C1C(c1ccc(Br)cc1)Nc1ccccc1N2 (configuration not stated)	-31%	-3%	17%	45µM*	-5%
COc1ccc(OC)c(S(=O)(=O)N2Cc3ccccc3CC2C(=O)Nc2ccc(C(C)=O)cc2)c1 (configuration not stated)	-24%	-17%	-4%	-11%[59 µM]	/
COc1ccc(NN=Nc2nc3c([nH]2)c(=O)n(C)c(=O)n3C)cc1	8.9µM*	56µM*	4.5µM*	/	-5%
CCOC(=O)c1nnc(-c2ccccc2)nc1Sc1c(Cl)cccc1Cl	?	?	-22%	40µM*	/
CCOC(=O)C1CCN(c2cc3c(cc2NC(=O)c2ccccc2Br)n(C)c(=O)n3C)CC1	?	50µM*	5%	/	/
c1coc(C2=Nc3cccc4cccc(c34)N2)c1	-29%	?	?	40µM*	-12%
Oc1c(I)cc(I)c2cccnc12	56µM*	9%	-20%	50µM*	-7%
O=C(CCS(=O)(=O)c1ccc2c(c1)NC(=O)CS2)NCCc1ccc(Cl)cc1	16µM*	-18%	13%	10%	/
COc1ccc(NC(=O)Cc2csc(COc3cccc(C)c3)n2)cc1OC	-19%	-19%	16%	-7%[59 µM]	/
Cc1nn(Cc2ccccc2)c(C)c1N	?	-35%	-4%	-8%	-11%
O=C(CCS(=O)(=O)c1ccccc1)Nc1nc(-c2cccs2)cs1	-10%	-28%	22%	50µM*	-2%
COc1ccc(N2CC(C(=O)Nc3cc(C(F)(F)F)ccc3N3CCCC3)CC2=O)c(OC)c1 (configuration not stated)	-17%	-27%	1%	?	-4%
COc1ccc(CCNC(=O)COC(=O)c2cc(S(=O)(=O)N3CCOCC3)ccc2C)cc1OC	-3%	/	37%	/	-6%
COc1ccc(N/C=C2\C(=O)CCc3c2oc2cc(Cl)c(O)c(Cl)c32)cc1	-36%	-37%	-14%	40µM*	0%
O=C(NCCc1ccccc1)c1ccc2c(c1)N(Cc1ccccc1)C(=O)c1ccccc1S2=O (configuration not stated)	-19%	?	22%	3%[59 µM]	/
Clc1ccc(-c2ccc(-c3nn4c(-c5ccco5)nnc4s3)o2)cc1	?	/	-2%	/	/
COc1ccc(N/C=C2\CCc3ccccc3C2=O)cc1	15%	14%	54%	2µM*	12%
CC1(C)CC(=O)C(=Cc2cn(CCC#N)nc2-c2ccc(F)cc2)C(=O)C1	-3%	-3%	48%	10µM*	5%
O=C1C2CCCN2C(c2ccc(F)cc2)N1c1nccs1 (configuration not stated)	20µM*	?	19%	-31%[12.7 µM]	1%
O=C(Cn1ncc2c3ccccc3n(Cc3cccc(Cl)c3)c2c1=O)Nc1ccc(F)cc1F	?	?	7%	-37%[59 µM]	/
COc1ccc2c(CNCc3ccc(Cl)cc3)c(C(=O)O)n(Cc3ccccc3C)c2c1	-10%	-21%	47%	-24%[59 µM]	/
SMILES	JMJD2A Tudor	BAZ2B inh	HP1b chromo inh	G9a inh	L3MBTL1 block
CCC(C)(C)n1nnnc1C(c1cc2ccc(C)cc2[nH]c1=O)N(Cc1cccnc1)Cc1ccco1 (configuration not stated)	?	?	-8%	50µM*	-3%
C=CCc1ccccc1OCCn1ccnc1	-91%[57.1 µM]	50µM*	?	8.9µM*	0%
COc1ccc(C(=O)N/N=C(/C)c2ccc(N3CCCCC3)cc2)cc1	50µM*	2%	8%	20%[59 µM]	-4%
CN(C)CCN(C(=O)c1ccc2c(c1)OCCO2)c1nc2ccc(Cl)cc2s1	?	/	-15%	?	/
COc1ccc(Cn2c(CCC(=O)Nc3cc(C)cc(C)c3)nc3cccnc32)cc1	-28%	-11%	-2%	4%[59 µM]	/
Cn1c(Cc2ccccc2)nnc1SCC(=O)c1cccs1	-2%	0%	44%	50µM*	/
CCOC(=O)Cc1nnc(NC(=O)c2ncn[nH]2)s1	2µM*	8.9µM*	14%	?	/
Cc1cc(C(=O)CSc2nc3ccccc3c(=O)n2C)c(C)n1CC1CCCO1 (configuration not stated)	/	?	/	?	-3%
COC(=O)c1ccccc1S(=O)(=O)N1CCC(C(=O)OCC(=O)NC2CCCCC2C)CC1 (configuration not stated)	-8%	9%	28%	20µM*	11%
COc1ccccc1N1CCN(C(=O)C2CCCN(S(=O)(=O)c3ccc4c(c3)oc(=O)n4C)C2)CC1 (configuration not stated)	-16%	-38%	22%	3%[59 µM]	/
O=C(COC(=O)CSc1cccc2cccc(Cl)c12)Nc1ncc(C(F)(F)F)cc1Cl	-35%	50µM*	-5%	?	?
Fc1ccc(CSc2nc3ncccc3[nH]2)cc1	-4%	-4%	-12%	50µM*	-3%
CCCCN(c1ccccc1)S(=O)(=O)c1cc2c3c(c1)C(C)C(=O)N3CCC2 (configuration not stated)	-12%	-2%	27%	5%[59 µM]	/
CCOC(=O)c1ccccc1NC(=O)NCc1c(-n2cccc2)sc2c1CCCC2	-20%	?	17%	-28%[59 µM]	/
Cc1cc2nc(-c3cccc(NC(=O)c4cccc5ccccc45)c3)oc2cc1C	-8%	-1%	38%	10%[59 µM]	/
CCCCC1C(=O)N(c2ccccc2)N(c2ccc(O)cc2)C1=O (configuration not stated)	56µM*	5%	?	3.5µM*!	3%
COc1ccc(C(=O)c2c(C)oc3ccc(O)c(CN4CCOCC4)c23)cc1	-33%	-6%	-2%	45µM*	/
COc1cccc(Cn2c(=O)cnc3cnc(Nc4ccccc4)nc32)c1	/	/	/	-46%[0.501 µM]	/
CCOc1cc(N2CCOCC2)c(OCC)cc1NC(=O)c1ccccc1C	?	?	-10%	?	4%[11.4 µM]
CCOC(=O)c1cnc(SCC(=O)N2CCN(c3ccccc3)CC2)nc1N	-17%	-18%	-1%	35µM*	-3%
O=C(C1CCC1)N1CCN(S(=O)(=O)c2ccc(F)cc2)CC1	-10%	79µM*	24%	-4%[0.501 µM]	28%
Cc1cc(NC(=O)CCc2nc3cccnc3n2Cc2cccs2)ccc1Br	-21%	-17%	30%	-1%[59 µM]	/
Cc1ccc(S(=O)(=O)N2CCOCC2)cc1C(=O)NCCN1C(=O)S/C(=C\c2ccccc2Cl)C1=O	-11%[57.1 µM]	-5%	8%	-10%[59 µM]	-13%
COc1ccc(-n2c(-c3cnccn3)n[nH]c2=S)cc1	8.9µM*	?	15%	5µM*	1%
CCOC(=O)[C@@H]1[C@H]2COc3ccccc3[C@H]2N2C(=O)N(c3ccc(OC)cc3)C(=O)[C@]12C	-24%	-3%	18%	-6%	3%
COC(=O)CN1C(=O)CSc2ccc(S(=O)(=O)Nc3ccc(C)c(Cl)c3)cc21	-24%	-10%	4%	-31%[59 µM]	/
